Where “and” joins values, the source holds several entries; their conditions need not be identical. Equal values may be shown once. Inconclusive results are not listed. A call without a number means that no potency is given here. Some compounds were tested as several samples or in several runs, with calls that do not always agree. Calls of active or inactive are those of the source. Calls follow the shape of the dose curve; as a rule, active = well fitted cell-killing curve with a large enough effect in the repeat runs; inconclusive = weak or mixed curves, or effect the other way; inactive = flat fitted curve, though single readings scatter.
Experiment: qHTS RealTime-Glo MT Cell Viability Assay in HEK293 cells - 24 hour (AID 1224886); also: nearly all actives have a fitted effect of over 50% in size; as to activity change, negative = cytotoxicity: top concentration of the series differs between compounds
Conditions: RealTime-Glo luminescence; series mostly up to 76.8 µM
From the text: National Center for Advancing Translational Sciences [NCATS]
NIH Chemical Genomics Center [NCGC]
U.S. Environmental Protection Agency [EPA]
National Institutes of Environmental Health Sciences [NIEHS]
National Toxicology Program [NTP]
U.S. Food and Drug Administration [FDA]
Measure of cell viability is critical in the cell-base assay. Analysis of cell viability is necessary for the characterization of cell responses to cytotoxic drugs and environmental stress. A RealTime-Glo MT Cell Viability Assay to monitor cell viability in real time of continues cell culture during 40 hours of compound treatment was used to screen Tox21 10K library compounds in Hek293 cells. The RealTime-Glo MT Cell Viability Assay is a nonlytic, homogeneous, bioluminescent method to measure cell viability in real time using a simple, plate-based method. The assay involves adding NanoLuc luciferase and a cell-permeant prosubstrate to cells in culture. Viable cells reduce the proprietary prosubstrate to generate a substrate for NanoLuc luciferase. This substrate diffuses from cells into the surrounding culture medium, where it is rapidly used by the NanoLuc Enzyme to produce a luminescent signal. The signal correlates with the number of viable cells, making the assay well suited for cytotoxicity studies.
Tox21 Assay Protocol Summary:
The mixture of Hek293 cell suspension and reagents were dispensed at 600cells/6 ul/well in 1536-well tissue culture treated black solid bottom plates using a Multidrop dispenser. After the assay plates were incubated at a 37 C/5% CO2 incubator for 5 hours, 23 nL of compounds dissolved in DMSO, positive and negative controls was transferred to the assay plate by a pintool work station. The plates were incubated at 37 C for 40 hours. The luminescence intensity were measured at 0h, 8h, 16h, 24h, 32h and 40h time points using ViewLux plate reader during compound treatment.
Potency is read from the fitted curve at half-maximal effect.

Row | SMILES | Potency | activity change, negative = cytotoxicity
1 | O | inactive | –
2 | N[C@@H]1CONC1=O | inactive | –
3 | NC(N)=Nc1nc(CSCC/C(N)=N/S(N)(=O)=O)cs1 | inactive | –
4 | CC(C(O)c1ccc(O)cc1)N1CCC(Cc2ccccc2)CC1 (stereo not given) | inactive | –
5 | CCC(=O)/C=C/C1C(C)=CCCC1(C)C (stereo not given) | inactive | –
6 | CC[C@]1(O)C[C@@H]2CN(CCc3c([nH]c4ccccc34)[C@@](C(=O)OC)(c3cc4c(cc3OC)N(C)[C@H]3[C@@](O)(C(=O)OC)[C@H](OC(C)=O)[C@]5(CC)C=CCN6CC[C@]43[C@@H]65)C2)C1 | 0.0043 µM (active) | –
7 | Oc1c(Cl)cc(Cl)cc1Sc1cc(Cl)cc(Cl)c1O | 21.9 µM (active) | –
8 | Cc1cccc([N+](=O)[O-])c1C(=O)O | inactive | –
9 | CC(C)(C)NC(=O)[C@@H]1CN(Cc2cccnc2)CCN1C[C@@H](O)C[C@@H](Cc1ccccc1)C(=O)N[C@H]1c2ccccc2C[C@H]1O | inactive | –
10 | O=C(O)CP(=O)(O)O | inactive | –
11 | Nc1nc(=S)c2[nH]cnc2[nH]1 | 21.9 µM (active) | –
12 | CC(C)CCCCCCc1ccc(O)cc1 | 4.44 µM (active) | –
13 | Cc1ccc(S(=O)(=O)Oc2ccc(N=Nc3ccc(-c4ccc(N=Nc5c(O)ccc6cc(S(=O)(=O)O)cc(S(=O)(=O)O)c56)c(C)c4)cc3C)cc2)cc1 | inactive | –
14 | CCN(CC)C(=S)SSC(=S)N(CC)CC | 195 nM (active) and 100 nM (active) and 13.4 µM (active) | –
15 | COC(c1ccccc1)(c1ccccc1)[C@H](Oc1nc(C)cc(C)n1)C(=O)O | inactive | –
16 | COC(=O)/C=C/c1ccccc1 | inactive | –
17 | O=C(O[C@@H]1Cc2c(O)cc(O)cc2O[C@@H]1c1cc(O)c(O)c(O)c1)c1cc(O)c(O)c(O)c1 | 10.6 µM (active) | –
18 | CC(C)C(=O)c1c(C(C)C)nn2ccccc12 | inactive | –
19 | CCn1c2ccccc2c2cc(N)ccc21 | inactive | –
20 | CC[C@H]1CN2CCc3cc(OC)c(OC)cc3[C@@H]2C[C@@H]1C[C@H]1NCCc2cc(OC)c(OC)cc21 | 17.4 nM (active) and 47.7 nM (active) | –

Row | SMILES | Potency | activity change, negative = cytotoxicity
21 | O=C(O)Cn1cnnn1 | inactive | –
22 | CN(C)c1ccc2nc3ccc(=[N+](C)C)cc-3sc2c1 | 2.36 µM (active) and 2.19 µM (active) and 2.68 µM (active) | –
23 | O=C(Cl)c1cccc(C(=O)Cl)c1 | inactive | –
24 | c1cc(C(c2ccc(OCC3CO3)cc2)C(c2ccc(OCC3CO3)cc2)c2ccc(OCC3CO3)cc2)ccc1OCC1CO1 (stereo not given) | inactive | –
25 | NC(N)=NC(=O)Cc1c(Cl)cccc1Cl | inactive | –
26 | O=C1NCC2(CCN(CCc3ccccc3)CC2)O1 | inactive | –
27 | NCCO | inactive | –
28 | c1ccc2c(c1)CCCC2C1=NCCN1 (stereo not given) | inactive | –
29 | C=C(C)C1CC=C(C)C(OC(C)=O)C1 (stereo not given) | inactive | –
30 | CC(=O)Nc1ccc(C(=O)CCl)cc1 | inactive and 19.5 µM (active) | –
31 | O=C1CC2(CCCC2)CC(=O)N1CCCCN1CCN(c2ncccn2)CC1 | 49 µM (active) and inactive | –
32 | NCCCCCC(=O)O | inactive | –
33 | C=CC(=O)OCCCCCCCC | inactive | –
34 | Cc1cccc(O)c1C | inactive | –
35 | CCn1cc(C(=O)O)c(=O)c2cc(F)c(N3CCNC(C)C3)c(F)c21 (stereo not given) | inactive | –
36 | NC(Cc1ccc(Cl)cc1)C(=O)O (stereo not given) | – | 9.19% [at 0.29 µM] (inactive)
37 | CCN(CC)C(=O)Nc1ccc(OCC(O)CNC(C)(C)C)c(C(C)=O)c1 (stereo not given) | inactive | –
38 | CCCCCCCCCCCCCCCCCl | – | 0.956% [at 15.8 µM] (inactive)
39 | O=C(O)CCc1ccccc1 | inactive | –
40 | CCCCCC(=O)O[C@]1(C(C)=O)CC[C@H]2[C@@H]3CCC4=CC(=O)CC[C@]4(C)[C@H]3CC[C@@]21C | 24.4 µM (active) | –
